For 40 sequences, PBM binding z-score results are on record in the supplement of paper PMC6555819.

In the first test the test system is PPARg homodimer (NR concentration 180 nM). Description: PBM binding z-score (relative to random genomic background probes); higher = stronger binding; sequences stand for … in GC…GCGATTGACAGCGTAGAATGAAGG
A digest of the protocol:
(§1)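 Custom Agilent 4×180K protein-binding microarrays carried double-stranded probes, each with a 34-nt variable region. These regions held direct-repeat seeds, single-nucleotide variants, half-site ablations and random human genomic background sequences. Ligand-free nuclear receptor dimers were incubated on the arrays for 1 h, antibodies against each partner (one per run) detected binding, and scanned fluorescence was regression-normalized. Binding z-scores take the random background probes as reference.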
AAATGTAGGTTATCGGGTCATTCAGTTTGCGCAT had a PBM binding z-score of 3.

For the sequence TCTTGTAGATCAACAGGAGGTAAAGAAAGATCGA, the PBM binding z-score is -0.233.

CCTTACGGGTCACGAGGTTATGGCACGACGAGCG had a PBM binding z-score of 2.01.

Sequence CCTCGGAGGACAGAAGATCAGAGCTGTCCGCTTT came in with a PBM binding z-score of -0.0483.

With TTACCAAGGCGAGCTGAGGTCGTTGATCCAACTC, the PBM binding z-score was -0.375.

With TCTAGTAGATCAGCAGGTTAAGAAAGCTGGCCAA, the PBM binding z-score turned out to be 0.292.

With GCGACTGGGGCATCAGCAGGTTACGATAACTTAA, the PBM binding z-score came to 0.335.

In turn, CGAACTAGGTCATCCAGGACAGTAAATACATTGA yielded a PBM binding z-score of 2.26.

As to ACTATTAGTTGAGACGAAGGCAACCGATAGGTTG, the PBM binding z-score is 0.149.

The sequence TCGAGTTGGTTAGTCGGGGCATTCAGCCAACATA yielded a PBM binding z-score of -0.2.

For TAGCCTAGGTCATTCAGGGGCCTGTATAGAAAGC, the PBM binding z-score is 0.863.

Turning to TAGCCAAGGTCATGGGCCAGTATACCACGCGAAC, the PBM binding z-score came to 2.86.

Turning to TCTAGTTGGGCACGGAGGTCACACACGACGGGTA, the PBM binding z-score was 2.73.

Sequence ATCTCTAGGTAAAGTACAGTGAAAGATCGATAGA registered a PBM binding z-score of 1.14.

With GTACCAAGATGAATAGGTCGTTGATGAGTAGGCG, the PBM binding z-score was 0.369.

CGAACTAGGTCCGAACAGGACAGTGAAGGATGAT showed a PBM binding z-score of -1.32.

In turn, CTCGAAAGGTCGTTCTCAGGTGAGTATACCAAAC returned a PBM binding z-score of 2.11.

As to CAAACTAAGTCAAGGTCAAAGTCGGTTTGTGCCA, the PBM binding z-score stood at 2.93.

As for GTTGCTAGGTCAGGTTGGTCAGCTAACGGGTACG, the PBM binding z-score was 1.29.

The sequence CCAACGAGGGCATGAGTTGATAGCAAATGCCGAT had a PBM binding z-score of -0.0585.

In turn, TCTTGTAGATCGGCAGGTTAAGAAAGCTGGCCAA displayed a PBM binding z-score of 0.0916.

Turning to TCGAGTAGGTTAGGGGCATTCAAAATGGCGTCGA, the PBM binding z-score is 0.857.

The sequence TAGCCTAGGTCATTCAGGGGCCAGTCTAGAAAGC gave a PBM binding z-score of 2.

TCTCCTAGGTCAGTTGGTCAGCTAACGAGCTGCC gave a PBM binding z-score of 1.05.

As for ATCGAAAGGTCGTGAGGTGAGTGTACAGAAAGGC, the PBM binding z-score came to 1.74.

CGTCAAAGTTCAAGGTAACGGAACAGAAAGCAGC had a PBM binding z-score of 1.96.

Consider ACTATTAGTTGAGACGAGGGCAAACGATAGGTTG, for which the PBM binding z-score was 0.189.

For the sequence TCGAGTAGGTTAGGGGCTTTCAGAATGGCGTCGA, the PBM binding z-score was 0.523.

With CGAGCTAGGTCAAGGACAGTGAATCTCCGCACGC, the PBM binding z-score was determined as 1.61.

Sequence ATCTCTAGGTAAGAAGTTCAGTGAAAGAGAGGAC registered a PBM binding z-score of 1.05.

For TTACCAAGGGGAGCTGAGGTCGTTGATCCAACTC, the PBM binding z-score is -0.405.

For the sequence ACAGACAGTTGAGTGAAGGTAACTCAGCTGGACG, the PBM binding z-score was -0.3.

In turn, TCTCGGAGGACACGTAAGGTCAGAGCTCGACATC gave a PBM binding z-score of 1.75.

In the case of ATCTCTAGGTAACAAGTTAAGTGAAAGAGAGGAC, the PBM binding z-score was determined as 0.926.

Regarding CTCGAAAAGTCGTGCTCAGGTGAGTATACCAAAC, the PBM binding z-score is 1.15.

Sequence TGAATGAGGTTATAAGCTCAGGGAACGTTGCAAA showed a PBM binding z-score of -0.0591.

In turn, AGAATGAGGTTATAAAGATCAGGGAATTGCGGTC displayed a PBM binding z-score of 1.14.

In turn, CAAACTAGGTCACCGGAAGGTCAACGTCCGCATG came in with a PBM binding z-score of 6.53.

ATAGGTAGGTTAGCTGGGGTCATTCAGACTAGGC displayed a PBM binding z-score of 3.23.

In the case of TCTATTAGTTGACTAGGGCAACCGAAACAGCGGA, the PBM binding z-score amounted to 1.

The subject of another test is PXR:RXRa (NR concentration 270 nM, RXRa partner concentration 90 nM). Described as above. The method in brief: as §1
AAATGTAGGTTATCGGGTCATTCAGTTTGCGCAT came in with a PBM binding z-score of 3.87.

As for TCTTGTAGATCAACAGGAGGTAAAGAAAGATCGA, the PBM binding z-score was determined as 0.0383.

With CCTTACGGGTCACGAGGTTATGGCACGACGAGCG, the PBM binding z-score stood at 4.16.

CCTCGGAGGACAGAAGATCAGAGCTGTCCGCTTT gave a PBM binding z-score of -0.636.

Take TTACCAAGGCGAGCTGAGGTCGTTGATCCAACTC: the PBM binding z-score came out at 1.71.

TCTAGTAGATCAGCAGGTTAAGAAAGCTGGCCAA: the PBM binding z-score was determined as 0.255.

As for GCGACTGGGGCATCAGCAGGTTACGATAACTTAA, the PBM binding z-score was 0.0357.

CGAACTAGGTCATCCAGGACAGTAAATACATTGA gave a PBM binding z-score of 2.15.

Sequence ACTATTAGTTGAGACGAAGGCAACCGATAGGTTG gave a PBM binding z-score of -0.912.

For the sequence TCGAGTTGGTTAGTCGGGGCATTCAGCCAACATA, the PBM binding z-score was 0.148.

The sequence TAGCCTAGGTCATTCAGGGGCCTGTATAGAAAGC came in with a PBM binding z-score of 1.75.

TAGCCAAGGTCATGGGCCAGTATACCACGCGAAC: the PBM binding z-score worked out at 4.24.

TCTAGTTGGGCACGGAGGTCACACACGACGGGTA came in with a PBM binding z-score of 3.91.

In turn, ATCTCTAGGTAAAGTACAGTGAAAGATCGATAGA registered a PBM binding z-score of 0.119.

In the case of GTACCAAGATGAATAGGTCGTTGATGAGTAGGCG, the PBM binding z-score is -0.0822.

As for CGAACTAGGTCCGAACAGGACAGTGAAGGATGAT, the PBM binding z-score is -0.715.

CTCGAAAGGTCGTTCTCAGGTGAGTATACCAAAC came in with a PBM binding z-score of 3.62.

Sequence CAAACTAAGTCAAGGTCAAAGTCGGTTTGTGCCA displayed a PBM binding z-score of 4.73.

GTTGCTAGGTCAGGTTGGTCAGCTAACGGGTACG came in with a PBM binding z-score of 0.651.

Sequence CCAACGAGGGCATGAGTTGATAGCAAATGCCGAT showed a PBM binding z-score of 0.213.

The sequence TCTTGTAGATCGGCAGGTTAAGAAAGCTGGCCAA registered a PBM binding z-score of 0.349.

In turn, TCGAGTAGGTTAGGGGCATTCAAAATGGCGTCGA showed a PBM binding z-score of 0.792.

TAGCCTAGGTCATTCAGGGGCCAGTCTAGAAAGC returned a PBM binding z-score of 2.58.

The sequence TCTCCTAGGTCAGTTGGTCAGCTAACGAGCTGCC showed a PBM binding z-score of 0.732.

As to ATCGAAAGGTCGTGAGGTGAGTGTACAGAAAGGC, the PBM binding z-score was found to be 3.17.

Sequence CGTCAAAGTTCAAGGTAACGGAACAGAAAGCAGC yielded a PBM binding z-score of 3.99.

Take ACTATTAGTTGAGACGAGGGCAAACGATAGGTTG: the PBM binding z-score was 1.83.

Consider TCGAGTAGGTTAGGGGCTTTCAGAATGGCGTCGA, for which the PBM binding z-score was -0.179.

The sequence CGAGCTAGGTCAAGGACAGTGAATCTCCGCACGC yielded a PBM binding z-score of 1.01.

ATCTCTAGGTAAGAAGTTCAGTGAAAGAGAGGAC came in with a PBM binding z-score of 0.898.

With TTACCAAGGGGAGCTGAGGTCGTTGATCCAACTC, the PBM binding z-score was found to be 2.35.

Take ACAGACAGTTGAGTGAAGGTAACTCAGCTGGACG: the PBM binding z-score was -0.386.

On to TCTCGGAGGACACGTAAGGTCAGAGCTCGACATC, for which the PBM binding z-score was found to be 3.15.

ATCTCTAGGTAACAAGTTAAGTGAAAGAGAGGAC: the PBM binding z-score was 0.289.

For CTCGAAAAGTCGTGCTCAGGTGAGTATACCAAAC, the PBM binding z-score turned out to be 0.0376.

TGAATGAGGTTATAAGCTCAGGGAACGTTGCAAA displayed a PBM binding z-score of 0.55.

As for AGAATGAGGTTATAAAGATCAGGGAATTGCGGTC, the PBM binding z-score is 1.2.

CAAACTAGGTCACCGGAAGGTCAACGTCCGCATG showed a PBM binding z-score of 5.79.

ATAGGTAGGTTAGCTGGGGTCATTCAGACTAGGC: the PBM binding z-score was 6.38.

On to TCTATTAGTTGACTAGGGCAACCGAAACAGCGGA, for which the PBM binding z-score was determined as 0.491.
